# Screening data from PubChem BioAssay.
# Sampled rows, rich in hits. Any-hit rate of the full collection: about 2.8%.
# HIF-2a block: blocks HIF-2a reporter activity | 786-0 RCC cells HIF-2a reporter, luciferase luminescence, overnight | actives 0.72% (n = 360,000) | inhibition, % at 18.8 µM;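 active means inhibition of the luminescence signal of 40% or more relative to plate controls, in a single-dose primary screen at 18.75 µM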
# Peg3 promoter: inhibitors of Peg3 promoter. actives 1.7% (n = 360,000). inhibition, % at 20 µM. HeLa PEG-Prom luciferase reporter, luminescence, overnight;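 active means inhibition of at least 50% at 20 µM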
# Beta2AR agonist: activates human beta-2 adrenergic receptor causing internalization. Am2.2-beta2AR cells, FAP receptor internalization, flow cytometry. response, % (test concentration not listed). actives 0.43% (n = 340,000). AID 504454;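 active means response above a set limit, near 3 SD of response in nonfluorescent compounds, cut at about 42% in these data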
# Target sequence (P07550 whole entry, looked up): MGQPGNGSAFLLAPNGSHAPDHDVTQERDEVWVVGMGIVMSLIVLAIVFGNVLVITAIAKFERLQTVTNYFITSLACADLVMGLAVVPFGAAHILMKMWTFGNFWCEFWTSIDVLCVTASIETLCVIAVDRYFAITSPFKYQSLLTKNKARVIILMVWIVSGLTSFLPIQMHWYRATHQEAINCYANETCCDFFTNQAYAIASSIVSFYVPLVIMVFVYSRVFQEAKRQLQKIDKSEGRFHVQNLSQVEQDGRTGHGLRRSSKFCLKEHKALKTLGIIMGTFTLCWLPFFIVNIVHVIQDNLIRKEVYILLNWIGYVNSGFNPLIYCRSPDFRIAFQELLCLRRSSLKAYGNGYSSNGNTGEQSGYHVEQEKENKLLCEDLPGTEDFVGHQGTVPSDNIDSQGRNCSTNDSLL
# CF NFkB block: inhibitors of cystic fibrosis induced NF-kB; KKLEB NF-kB-GFP reporter, PAF-induced, GFP fluorescence overnight; inhibition, % at 5 µM; actives 0.86% (n = 360,000);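 active means at least 50% inhibition at 5 µM, scaled per plate between neutral and stimulator controls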;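 further: PAF is a Pseudomonas aeruginosa culture filtrate used as stimulus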
# KKLEB tox: CF airway cell cytotoxicity counter-screen; KKLEB CF airway cells viability, ATPlite luminescence, overnight; active compounds read low; cells stimulated with P. aeruginosa culture filtrate; actives 0.36% (n = 360,000); activity change (cytotoxicity), % at 5 µM; AID 602141;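 active means corrected activity change at or below -50% at 5 µM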
# TRPM1 prom inh: inhibitors of MITF-driven TRPM1 promoter in melanoma cells | SK-MEL-5 TRPM1 promoter luciferase, 24 h | inhibition, % at 12.5 µM | actives 0.83% (n = 330,000);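 active means mean inhibition across replicates of 60% or more, whatever share of single replicates reaches that level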
# CF NFkB conf: confirmation of cystic fibrosis induced NF-kB inhibitors. shares compounds with CF NFkB block. KKLEB CF airway cells, PAF-induced NF-kB-GFP fluorescence, overnight. inhibition, % at 5 µM. actives 64% (n = 1,300); in the data active means inhibition above about 40%;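 further: stimulus PAF is a Pseudomonas aeruginosa filtrate and not platelet activating factor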
# Hits are given with their value; . = inactive; / = not tested or not shown.
SMILES,HIF-2a block,Peg3 promoter,Beta2AR agonist,CF NFkB block,KKLEB tox,TRPM1 prom inh,CF NFkB conf
Cc1ccc(C(=O)COc2cc(O)c3c(=O)cc(-c4ccccc4)oc3c2)cc1,.,.,.,69.2,.,.,42.8
CCCCCn1c2c(c(=N)c3ccccc31)CCC2,.,.,.,.,.,.,/
COc1cccc(-c2ccc3c(c2)O[C@H](CN(C)C(=O)c2ccccc2F)[C@H](C)CN([C@H](C)CO)S3(=O)=O)c1,.,.,/,.,.,/,/
Cc1c(C(=O)N2CCN(c3ccc([N+](=O)[O-])cc3)CC2)oc2ccccc12,.,.,.,.,.,.,/
Cc1c(C=O)c(C=O)c(C)n1Cc1ccccc1,.,.,.,53.1,.,.,66.0
COc1cccc(-c2ccc3ncnc(NCc4cccs4)c3c2)c1,.,.,.,61.3,.,.,85.2
COc1cccc(CN2CCC2(C)C(=O)NCCc2ccccn2)c1OC (stereo not drawn),.,.,/,.,.,/,/
COc1ccc(C2c3c(ncn(CCCO)c3=N)Oc3ccc4ccccc4c32)cc1OC (stereo not drawn),.,.,.,.,.,/,/
C[C@]12C=CC(=O)C=C1CCC1C3CC[C@](O)(C(=O)CO)[C@@]3(C)CC3OC312 (stereo partly drawn),.,.,.,.,.,.,/
Cc1c(Cl)cccc1NC(=O)COC(=O)c1c2c(nc3ccccc13)CCN(Cc1ccccc1)C2,.,59.8,.,61.9,.,.,76.0
COc1ccc(NC(=O)Cn2nnc(C(=O)NCc3ccc(C)cc3)c2N)cc1Cl,.,.,.,58,.,.,.
Cc1ccc2occ(/C=N/NC(=O)c3ccc(O)cc3)c(=O)c2c1,.,.,.,65.6,.,.,.
O=C(NCc1ccc(F)cc1)C(c1ccccc1)N(C(=O)c1csnn1)c1ccccc1 (stereo not drawn),.,.,.,61.0,.,.,.
O=C(O)c1ccc(-c2nc(-c3ccccc3)c(-c3cccs3)[nH]2)cc1,.,.,.,.,.,.,/
Cc1c(C(=O)N2CCC(Cc3ccccc3)CC2)cccc1[N+](=O)[O-],.,.,.,51,.,.,43
Oc1ccc(Br)cc1-c1nc2cnccn2c1NC1CCCC1,.,.,.,80,.,.,90
CC(C)(C)n1nnnc1C(CCc1ccccc1)N1CCN(C/C=C/c2ccccc2)CC1 (stereo not drawn),.,.,/,.,.,/,/
C=CCn1c(CCNC(=O)c2cccs2)nnc1SCC(=O)Nc1cccc(C(C)=O)c1,.,.,.,.,.,.,/
Cc1ccccc1-c1ccc(CN2C(C)C(=O)N(Cc3cn(Cc4ccco4)nn3)CCS2(=O)=O)cc1 (stereo not drawn),.,.,/,60.1,.,/,.
Clc1ccc2nc(C3CCCCC3)c(Cc3ccsc3)n2c1,.,.,/,.,.,/,/
O=C1CN(C(=O)COC(=O)c2cc(Cl)ccc2[N+](=O)[O-])c2ccccc2N1,.,.,/,.,.,/,/
Cc1cccc2c1NC(=O)/C2=C\C(=O)c1cccs1,44.5,74.1,.,74.3,.,.,46.6
NC(=O)c1cc2ccc(O)cc2oc1=Nc1ccccc1,.,.,.,82.2,.,.,83.2
O=C(NCCc1ccc(F)cc1)c1coc(=O)c(Br)c1,.,.,.,80.8,.,.,83.1
O=C(Nc1ccc(N2CCN(C(=O)c3ccccc3F)CC2)cc1)c1cncc(Br)c1,.,.,.,68.9,.,.,76.3
SMILES,HIF-2a block,Peg3 promoter,Beta2AR agonist,CF NFkB block,KKLEB tox,TRPM1 prom inh,CF NFkB conf
O=C(CCN1C(=O)/C(=C/c2ccccc2)SC1=S)Nc1cccnc1,.,.,.,.,.,.,/
Oc1ccc2sc(-c3ccccc3O)c(-c3ccc(OCCN4CCCCC4)cc3)c2c1,.,/,/,/,/,/,/
CN(C(=O)c1ccc(NC(=O)Cc2ccc(NC(=O)C3CCCN(C(=O)C4CCCCC4)C3)cc2)cc1)C1CCCC1 (stereo not drawn),.,.,.,.,.,.,/
CCC/C=C/c1ccc(CN2C(C(C)C)C(=O)N(Cc3cn(Cc4ccco4)nn3)CCS2(=O)=O)cc1 (stereo not drawn),.,.,/,52.4,.,/,45.3
O=C(Nc1cccc(S(=O)(=O)N2CCCCC2)c1)Nc1ccc(Cl)cc1Cl,.,52,.,58,.,.,67
CC1(C(=O)Nc2ccccc2)CCN1C(=O)CCc1ccc(Cl)cc1Cl (stereo not drawn),.,.,/,.,.,/,/
Oc1c(C(c2ccccc2)N2CCOCC2)ccc2ccccc12 (stereo not drawn),.,55.7,.,79.0,.,.,.
c1cc(-c2cnc3cccnn23)c2cccnc2c1,.,.,/,75.2,.,/,51.1
Fc1ccc(Nc2ccnc(Nc3ccc(F)cc3)n2)cc1,.,.,.,57.6,.,.,56.1
CC1C(=O)N(Cc2cn(Cc3ccco3)nn2)CCS(=O)(=O)N1Cc1ccc(-c2ccccc2C(F)(F)F)cc1 (stereo not drawn),.,.,/,66.0,.,/,52.1
CCCNC(=O)C1(C)CCCN(Cc2c(F)cccc2F)C1 (stereo not drawn),.,.,/,.,.,/,/
CCCC#Cc1ccc2c(c1)O[C@H](CN(C)S(=O)(=O)c1cccc(OC)c1)[C@H](C)CN([C@H](C)CO)S2(=O)=O,.,.,/,.,.,/,/
CC(C)c1ccccc1NC(=O)COC(=O)c1c2c(nc3ccccc13)CCN(Cc1ccccc1)C2,.,57.4,.,75.1,.,.,72.8
COc1ccc(NC(=O)c2ccc(NC(=O)c3cccnc3)cc2)cc1,.,.,/,.,.,/,/
CCSC1(SCC)N=C(N)C2(C#N)C(c3ccc(OC)c(OC)c3OC)C12C#N (stereo not drawn),.,.,.,79.1,.,.,.
CCc1ccc(C2CC(c3ccccc3)Nc3nc(N)nn32)cc1 (stereo not drawn),.,.,.,.,.,.,/
O=C1NC[C@H](CCCCN2C[C@H](Cc3ccccc3)N(CCC3CCCCC3)C(=O)C2=O)N(CCc2ccc(O)cc2)C1=O,.,/,/,/,/,/,/
Cn1ccc(NC(=O)Nc2cccc([N+](=O)[O-])c2)n1,.,.,.,.,.,.,/
CNC(=O)c1ccc(NC(=O)C2CCN(c3ncnc4sc(C)c(C)c34)CC2)cc1,.,.,.,60,.,.,60
CC(=O)C1=CCC(c2ccc(Br)cc2)N(S(=O)(=O)c2ccc(C)cc2)C1 (stereo not drawn),.,.,/,.,.,/,/
Clc1cccc(Cc2c(-c3ccco3)nc3ccc(Cl)cn23)c1,.,.,/,69.5,.,/,.
O=C(C1CCCCC1)N1C[C@@H](O)[C@H](n2cc(-c3ccc(F)cc3)nn2)C[C@@H]1c1ccccc1,.,.,/,.,.,/,/
O=C(NCc1ccco1)c1cccc2c(-c3ccc(F)c(F)c3)coc12,.,.,/,.,.,/,/
